# TDP1 cell CPT = qHTS for Inhibitors of human tyrosyl-DNA phosphodiesterase 1 (TDP1): qHTS in cells in presence of CPT; actives 12% (n = 420,000); chicken DT40 Tdp1-/-;hTDP1 cells + 20 nM CPT, ATP luminescence, 48 h; Potency, µM (top dose mostly 46.2 µM), without a hit: at the top dose activity change, negative = growth inhibition, usual class: inhibitors; note: potency is the fitted concentration of half-maximal effect; nearly all actives have a fitted effect of over 55% in size
#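 Cell growth measured by CellTiter-Glo luminescence after a minimum 48 h, 37 C compound exposure with 20 nM CPT in Tdp1-knockout DT40 cells stably expressing hTDP1, seeded 400/well; qHTS titration format.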
# Giardia kill = Small Molecules that selectively kill Giardia lamblia: qHTS; Giardia lamblia trophozoite viability; AID 540267, 2011; actives 0.15% (n = 340,000); activity change, % at 7.66 µM, hits read low; in the data active = activity change below about -80%; inconclusive = between about -30% and that limit;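 note: parasites exposed to compound for two days anaerobically before the ATP read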
#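 Killing of trophozoites was scored by loss of ATP luminescence after a 48 hrs anaerobic exposure to compounds at 37 deg C, using 100 cells per well.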
# IL1B secr inh = qHTS for Inhibitors of Inflammasome Signaling: IL-1-beta AlphaLISA Primary Screen | THP-1 LPS/ATP IL-1B secretion, AlphaLISA, 16 h; stronger effect = lower value | activity change, % at 57.5 µM | actives 4.7% (n = 360,000) | AID 743279, 2014; in the data active = activity change below about -50%; inconclusive = mostly about -30% to -49%
#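 THP-1 cells pretreated 1 hr with compounds (up to 57.5 uM final), then stimulated with LPS (250 ng/mL final) plus ATP (1.25 mM final); secreted IL-1B measured by AlphaLISA after 16 hr, decreased signal indicating inhibition.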
# TDP1 inh = qHTS Assay for Inhibitors of Tyrosyl-DNA Phosphodiesterase (TDP1); Potency, µM (highest dose often 130 µM), without a hit: at the top dose activity change, negative = inhibition, most hits filed as inhibitors; actives 0.28% (n = 350,000); recombinant TDP1, AlphaScreen DNA substrate cleavage; note: potency is the fitted concentration of half-maximal effect; nearly all actives have a fitted effect of over 40% in size
# Target sequence (Q9NUW8 whole entry, looked up): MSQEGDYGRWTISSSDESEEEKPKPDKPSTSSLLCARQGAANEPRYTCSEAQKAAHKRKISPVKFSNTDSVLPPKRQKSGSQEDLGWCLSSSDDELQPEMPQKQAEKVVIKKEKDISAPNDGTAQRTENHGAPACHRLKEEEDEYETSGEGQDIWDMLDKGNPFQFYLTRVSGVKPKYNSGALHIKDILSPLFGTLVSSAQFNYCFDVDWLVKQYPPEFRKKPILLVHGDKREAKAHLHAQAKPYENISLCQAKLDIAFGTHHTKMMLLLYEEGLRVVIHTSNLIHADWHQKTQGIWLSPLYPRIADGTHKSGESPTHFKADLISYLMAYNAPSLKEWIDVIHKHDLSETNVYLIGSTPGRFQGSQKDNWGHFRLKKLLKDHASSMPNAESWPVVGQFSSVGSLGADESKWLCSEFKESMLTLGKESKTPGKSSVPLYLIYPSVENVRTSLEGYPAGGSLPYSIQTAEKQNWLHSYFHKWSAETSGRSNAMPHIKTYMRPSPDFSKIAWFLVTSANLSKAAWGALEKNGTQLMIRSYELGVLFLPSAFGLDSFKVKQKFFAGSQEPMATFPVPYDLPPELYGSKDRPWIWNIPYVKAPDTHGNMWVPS
#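 E. coli-derived human Tdp1, 1 nM final. Cpd preinc 15 min RT; substrate 15 nM final, 5 min RT; AS bead mix 10 ug/ml final, 10 min RT. Signal loss = tyrosine-FITC cleavage. No-enzyme wells = max signal.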
# DT40 TDP1 no CPT = qHTS for Inhibitors of human tyrosyl-DNA phosphodiesterase 1 (TDP1): qHTS in cells in absence of CPT; actives 15% (n = 420,000); DT40 Tdp1-/- hTDP1 cells, no CPT, ATP luminescence, 48 h; Potency, µM (highest dose often 46.2 µM), for inactives: at the highest dose activity change, negative = growth inhibition, most hits filed as inhibitors; note: potency is the fitted concentration of half-maximal effect; nearly all actives have a fitted effect of over 55% in size
#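 Luminescent ATP content (CellTiter-Glo) served as the growth readout. Knockout chicken DT40 cells expressing human TDP1 were exposed to compounds without camptothecin for a minimum 48 hr at 37 °C.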
# ELG1 repair inh = qHTS screen for small molecules that inhibit ELG1-dependent DNA repair in human embryonic kidney (HEK293T) cells expressing luciferase-tagged ELG1; HEK293T ELG1-luciferase reporter, luminescence, 16 h; DNA damage induced by 5-fluorouridine; Potency, µM (top dose mostly 46.1 µM), for inactives: at the top dose activity change, negative = inhibition, most hits filed as inhibitors; actives 2.3% (n = 330,000); AID 504467, 2011; note: potency is the fitted concentration of half-maximal effect; nearly all actives have a fitted effect of over 55% in size
#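 5-Fluorouridine DNA damage + compound/DMSO, 2,000 cells/well, 16 h, 37 °C/5% CO2. ONE-Glo, 30 min RT, luminescence. Readout = decrease in reporter signal.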
# Active calls of the source: *; i = inactive; ? = inconclusive; nt = no result given; [ ] = another dose, or the depositor's remark. Rows were chosen to be rich in hits. Some 19% of all compounds tested hit in one or more screens of this group. Unless noted, calls come from the whole dose curve; as a rule, active = well fitted curve in the direction sought with a large enough effect; inconclusive = small, poorly fitted or top-dose-only effect, or another doubt; inactive = no such curve, though single readings can be large; an effect the other way counts as inactive or inconclusive. % is set by controls: 0 for no effect and ±100 for the full control effect.
SMILES,TDP1 cell CPT,Giardia kill,IL1B secr inh,TDP1 inh,DT40 TDP1 no CPT,ELG1 repair inh
COC(=O)[C@H](Cc1ccccc1)NC(=O)/C=C/[C@H]1O[C@@H](n2ccc(=O)[nH]c2=O)[C@H](O)[C@@H]1O,3%,nt,27,nt,35%,nt
Cc1ccc(C)c(NC(=O)/C(C#N)=C/c2ccc[nH]2)c1,18µM*,6,-1,2%,-22%,2%
Cc1ccc(Cc2c(-c3ccccc3)nc3c4ccccc4ccn23)cc1,23µM*,nt,47,nt,21µM*,nt
O=c1c[n+]([O-])c2ccccc2n1OCc1c(F)cccc1F,13µM*,-6,8,5%,21µM*,0%
CNC(=O)c1c(NC(=O)Cc2coc3ccc(C)cc23)sc2c1CCCC2,?,nt,nt,-1%,18µM*,nt
C/C=C1/C2C=C(C)CC1(N)c1ccc(=O)[nH]c1C2 (stereo not given),nt,nt,nt,5%,nt,nt
CCOc1cccc2cc(C(=O)NCc3ccc(F)cc3)c(=N)oc12,?,-22,-6,2%[56.1 µM],23µM*,0%
O=C(CCS(=O)(=O)c1ccccc1)OCc1ccc([N+](=O)[O-])cc1,?,?,18,3%,5%,?
CCN1C(=O)[C@@H]2[C@@H](c3ccc(-c4ccc(OC)cc4)cc3)N3CCCC[C@@]3(C(=O)OC)[C@@H]2C1=O,26µM*,0,-6,-1%,16µM*,?
CCCCCOc1ccc(NC(=O)CSc2cccc3cccnc23)cc1,?,-17,-2,-5%,?,0%
Cc1cccc2sc(N(Cc3cccnc3)C(=O)CCOc3ccccc3)nc12,?,nt,nt,5%,?,nt
COCCN(CCOC)CC(O)COC(c1ccccc1)c1ccccc1 (stereo not given),0%,-6,-3,0%,15µM*,-4%
CCOc1ccc(NC(=S)NC(=O)c2c(Cl)cnn2CC)c([N+](=O)[O-])c1,4%,-27,-15,5%,-4%,1%
COc1cc2oc(=O)cc(-c3cccc(-c4cccc(C)c4)c3)c2c(OC)c1OC,?,-13,28,-3%[56.1 µM],23µM*,21µM*
COCCNc1nc(Oc2ccccc2)c2sccc2n1,29µM*,nt,-14,nt,23µM*,nt
Cc1nn(-c2ccccc2)c(Cl)c1/C=N/Nc1nc2ccccc2[nH]1,?,-8,-5,8%,-28%,?
CCOc1ccc(NC(=O)CSc2ncc(S(=O)(=O)c3ccc(F)c(C)c3)c(=O)[nH]2)cc1,nt,nt,nt,2%,nt,nt
CC(C)CN1CC[C@@]2(CCCN(C(=O)c3cc(C(F)(F)F)cc(C(F)(F)F)c3)C2)C1,0%,nt,nt,nt,?,nt
CC(C)(C)C(=O)N1CCN(c2ncnc3scc(-c4ccccc4)c23)CC1,?,18,-56*,nt,?,?
CCOC(=O)c1c(NC(=O)CN2CCOCC2)sc2c1CCCC2,?,5,7,2%,21µM*,-24%
Cc1ccc(S(=O)(=O)N(C)C[C@@H]2OCCCC[C@H](C)Oc3ccc(NC(=O)Nc4ccc(F)cc4)cc3C(=O)N([C@H](C)CO)C[C@H]2C)cc1,13µM*,nt,-29,nt,7.3µM*,nt
COc1cccc(CNC(=O)c2ccc3c(c2)N(C)C(=O)C2CCCCN32)c1 (stereo not given),?,nt,nt,7%,?,nt
N#CC1=C(N)N(c2ccc(Cl)cc2)C2=C(C(=O)CCC2)C1c1cc(CN2CCOCC2)cs1 (stereo not given),?,nt,nt,-2%,?,nt
CCc1ccc(NC(=O)CSc2nc3ccccc3c(=O)n2CCC(=O)NC2CCCCC2)cc1,-2%,nt,nt,2%,3%,nt
CCN1C(=O)C(Cc2nc3ccccc3c(=O)n2-c2cccc(C)c2)c2ccccc21 (stereo not given),?,nt,nt,7%,?,nt
SMILES,TDP1 cell CPT,Giardia kill,IL1B secr inh,TDP1 inh,DT40 TDP1 no CPT,ELG1 repair inh
O=c1oc2ccc(Cl)cc2cc1-c1nnc(Nc2cccc(C(F)(F)F)c2)s1,?,-27,-7,4%,2.6µM*,1%
O=C(NCCC1=CCCCC1)C1CCC(CNS(=O)(=O)c2ccccc2)CC1 (stereo not given),-29%,7,7,-3%,?,-2%
CCC(C)Sc1nnc(NC(=O)c2ccco2)s1 (stereo not given),-11%,1,-8,nt,-18%,nt
Cc1cccc(CNC(=O)c2ccc(Cn3c(SCc4ccccc4)nc4cccnc43)cc2)c1,?,nt,nt,10%,16µM*,nt
CC1=C(c2ccc(C)cc2)S(=O)(=O)NC1=NCc1ccccc1Cl,23µM*,nt,nt,0%,21µM*,nt
CCn1ncc(C2=NOC(C(=O)NCc3ccc(OC)cc3)C2)c1C (stereo not given),16µM*,-2,31,6%,?,-21%
O=C(NCCCN1CCOCC1)c1cc(-c2ccc(Br)cc2)nc2ccccc12,?,-6,-68*,-6%[0.505 µM],?,-7%
O=C(NCc1ccccc1)C(=O)NCC(c1ccco1)N1CCN(c2ccccc2F)CC1 (stereo not given),-2%,-6,6,6%,10%,?
CN(C)S(=O)(=O)c1ccc(C(=O)OCc2nnc(-c3ccccc3)o2)cc1,9%,-3,6,nt,-6%,?
COc1ccc(C(=O)/C=C2/c3ccccc3CC(C)(C)N2C)cc1,5.2µM*,1,7,6%,5.2µM*,20%
O=C(O)c1ccc(Nc2nc3ccccc3n3cnnc23)cc1,?,nt,nt,-13%,7.3µM*,nt

# High-throughput results (PubChem)
